# Biological target: AMP-activated protein kinase, AMPK (Homo sapiens) (UniProt P54646+O43741+P54619+Q9UGJ0+Q9Y478+Q13131+Q9UGI9)
# Assay: AMP-dependent Kinase enzyme assay. An in vitro enzyme assay that detects ADP turnover that is directly proportional to AMPK activity. This uses naive AMPK that is activated during the assay with MK-8722
# Format: functional
# Design: scale not given: direction of the effect not stated beside the values
# Conditions: 30 µM
row,Compound,Percent Effect
1,Cn1cc(CCCN2CCCC(c3cc(C(F)(F)F)[nH]n3)C2)cn1 (stereo unspecified),-0.434%
2,CCSc1cccc(NCc2cccnc2)c1,-1.67%
3,COc1cccc2ccc(N3CCC(O)(C(=O)O)CC3)nc12,1.15%
4,Cn1ncc2c(NC3CCSC3)nc(-c3ccncc3)nc21 (stereo unspecified),9.02%
5,Cn1nccc1-c1cccc(CC2CCN(S(C)(=O)=O)C2)n1 (stereo unspecified),8.3%
6,CCn1c(C2CCN(C(=O)c3ccc4cc[nH]c4c3)CC2)n[nH]c1=O,-10.8%
7,CC(=O)c1sc(C(NC(=O)c2ccccc2)C2CC2)nc1C (stereo unspecified),-2.1%
8,CN(CCCOc1ccccc1Cl)C(=O)CN1C(=O)CCNC1=O,7.42%
9,CSC1(CNC(=O)N(C)Cc2ccc(C)s2)CCOCC1,-2.72%
10,Cc1nc(C(C)C)sc1C(C)N(C)C(=O)c1ccc(=O)n(C)c1 (stereo unspecified),5.47%
11,CCN(C(=O)CN1CCCN(c2nc(C)ns2)CC1)C1CC1,5.97%
12,O=S(=O)(NCCCn1cncn1)c1ccc2c(c1)CCC2,8.86%
13,FC(F)(F)c1cccc(OC2CCN(Cc3ncc[nH]3)CC2)c1,7.66%
14,CN(Cc1cc(Br)cs1)Cc1nnsc1Cl,15.7%
15,Cc1nn(C)c2ncnc(NCc3nncn3C3CCCCC3)c12,10.1%
16,O=C(Cn1nc2ccccc2n1)N1CCCC(O)(CN2CCCC2)C1 (stereo unspecified),-2.27%
17,Cn1cncc1C(=O)N1CCCC(c2ccn[nH]2)C1 (stereo unspecified),-5.31%
18,CC(=O)Nc1ccc(-c2ccccc2NC(=O)CN)cc1,17.8%
19,CN1CC(C(=O)NCCc2ccc(F)c(Br)c2)CC1=O (stereo unspecified),5.17%
20,CC(C)Oc1cccc(F)c1C(C(=O)O)N1CCCC1 (stereo unspecified),8.59%
21,Cn1cc(C(=O)NCc2ccc(OC3CCCCC3)nc2)ccc1=O,-0.122%

# Source: ChEMBL document CHEMBL3988442, “University of Dundee, Small-Polar-MMV Screening Library” (2021)
